Giardia killer: Small Molecules that selectively kill Giardia lamblia: qHTS | Giardia lamblia trophozoite viability | activity change, % at 7.66 µM, hits read low | 340,000 tested, 0.15% active; in the data active means activity change below about -80%; inconclusive means between about -30% and that limit;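 further: parasites exposed to compound for two days anaerobically before the ATP read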
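Luminescent ATP signal served as the viability read-out, measured 15-30 min after adding ATP detection reagent to trophozoites that had been incubated with compounds for 48 hrs at 37 deg C anaerobically at 100 cells/well.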
NPSR antagonist: qHTS Assay for Antagonists of the Neuropeptide S Receptor: cAMP Signal Transduction | Q6W5P4 | CHO-NPSR cells, cAMP TR-FRET, antagonist mode | Potency, µM (series often up to 38.3 µM), actives largely listed as inhibitors | 220,000 tested, 1% active | AID 1461, 2008; further: nearly all actives have a fitted effect of over 50% in size
Target sequence (Q6W5P4 whole entry, looked up): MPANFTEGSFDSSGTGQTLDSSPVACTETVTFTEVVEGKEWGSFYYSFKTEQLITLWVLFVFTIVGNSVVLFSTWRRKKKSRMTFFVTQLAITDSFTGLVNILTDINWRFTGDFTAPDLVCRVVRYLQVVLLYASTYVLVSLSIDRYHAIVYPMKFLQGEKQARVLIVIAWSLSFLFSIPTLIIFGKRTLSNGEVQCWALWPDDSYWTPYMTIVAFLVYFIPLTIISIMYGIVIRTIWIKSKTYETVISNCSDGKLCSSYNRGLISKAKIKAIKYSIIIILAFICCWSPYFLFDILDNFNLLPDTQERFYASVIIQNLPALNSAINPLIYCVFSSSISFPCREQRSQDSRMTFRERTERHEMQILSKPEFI
IL2 activator: qHTS of IL-2 Activators; 360,000 tested, 0.065% active; activation, % (series mostly up to about 46 µM); IL-2 activation reporter assay, cell-based qHTS; stimulated with anti-CD3/CD4/CD28 beads; in transgenic mouse T cells; in the data active means activation above about 50%; inconclusive means mostly about 30% to 49%
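EGFP and DsRed fluorescence is measured by plate cytometry in unstimulated transgenic mouse T cells exposed to compound for 60 minutes, then stimulated 18 hours at 37 degrees C with anti-CD3/anti-CD4 beads plus anti-CD28.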
RXFP1 agonist: qHTS Assay for Agonists of the Relaxin Receptor RXFP1; AID 2676, 2010; Relaxin receptor 1 (Homo sapiens), Q9HBX9; 370,000 tested, 0.3% active; Potency, µM (titrated, usually from 57.5 µM), hits mostly activators; HEK293T-RXFP1 cAMP TR-FRET, 30 min; response scale: percent of porcine relaxin response, buffer zero; further: nearly all actives have a fitted effect of over 60% in size
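Agonist response is measured as cAMP accumulation in an RXFP1-transfected HEK293T line under PDE4 inhibition. Values are scaled between buffer-only and 29 nM porcine relaxin, and EC50s come from standard Hill equation fits.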
RXFP1 antagonist: qHTS Assay for Antagonists of the Relaxin Receptor RXFP1. Relaxin receptor 1 (Homo sapiens), Q9HBX9. 350,000 tested, 0.59% active. HEK293-RXFP1, relaxin-stimulated cAMP HTRF, 30 min; hits give low values. AID 1259400, 2018. activity change, negative = inhibition, % at 57.5 µM;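 active means activity change of -60% or lower, but not beyond a set lower limit; inconclusive means change between -60% and -40%, or beyond the set limit; inactive means change above -40%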
BRCA1 expr act: qHTS Assay to Identify Small Molecule Activators of BRCA1 Expression. 380,000 tested, 1.1% active. Potency, µM (series often up to 46.1 µM), usual class: activators. AID 624202, 2012. MCF7-BRCA1-FFLuc reporter, luminescence, 48 h; response scale: scaled: vehicle 0%, 10 µM genistein 100%; further: nearly all actives have a fitted effect of over 80% in size
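Using MCF7 cells harboring a BRCA1 firefly luciferase reporter, plated 2 h before compound pinning, the screen measured luminescence after 48 h incubation. Responses were normalized to DMSO and 10 microM genistein, then fitted for concentration-effect.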
Hits are given with their value; – = inactive; ? = inconclusive; · = no result shown; [ ] = another dose, or the depositor's remark. In the library only some 1.9% were active in any assay of this set; here they are far more common. Unless noted, the call rests on the fitted dose curve; in most records, active means well fitted curve in the direction sought with a large enough effect; inconclusive means small, poorly fitted or top-dose-only effect, or another doubt; inactive means no such curve, though single readings can be large; an effect the other way counts as inactive or inconclusive.

SMILES	Giardia killer	NPSR antagonist	IL2 activator	RXFP1 agonist	RXFP1 antagonist	BRCA1 expr act
Cc1ccccc1N1CCN(CCc2nnc3n2CCCC3)CC1	·	·	·	·	–	·
Cn1cc(Cl)c(C(=O)Nc2nc3ccccc3s2)n1	–	–	–	–	–	–
Nc1cccc(/C=C2\C=Cc3ccccc32)c1	·	·	·	·	·	–
Cc1nnc(NC(=O)c2oc3ccccc3c2C)s1	–	·	–	–	–	–
C#CCCc1cscc1/C=[N+](\[O-])c1ccc(C(=O)OCC)cc1	–	·	–	–	·	6.3µM
CCCCOc1ccc(C2(C)CC(=O)NC2=O)cc1 (stereo not given)	–	–[7.67 µM]	–	–	–	12.6µM
Cc1ccc(F)c(C2C3C=CCC(C)C3C(=O)N2Cc2ccccc2)c1 (stereo not given)	–	·	·	·	·	·
COc1ccc(NC(=O)Nc2sc3nc4n(c(=O)c3c2C)CCC(C)CC4)cc1OC (stereo not given)	·	·	·	–	–	·
COc1ccc(/[N+]([O-])=C/c2ccoc2)cc1	–	·	–	–	·	11.2µM
COc1ccc(C(=O)c2sc3nc(C)cc(-c4cccs4)c3c2N)cc1OC	–	–	550	–	–	–
O=C1C2=C(C(=O)c3ccccc31)C1O[C@](CCCCN3C(=O)c4ccccc4C3=O)(Cc3c1ccc1ccccc31)O2	·	·	·	–[11.5 µM]	·	·
NC1C(N)C(N)C1N (stereo not given)	·	·	·	·	·	–
CN(C)c1ccc(C=NN2CCCCCC2)cc1	–	·	–	·	–	7.94µM
O=C(Nc1nccs1)C1CC(=O)N(c2ccc(F)cc2)C1 (stereo not given)	–	·	–	–	–	–
CCCCN(Cc1ccccc1)c1ncnc2nc[nH]c12	–	–	–	–	·	12.6µM
O=C(Cc1ccccc1)Nc1nc(=O)c2ccccc2s1	–	?	–	?	–	–
CCOc1ccc2nc(NC(=O)C(CC)Sc3nc(C)cc(=O)[nH]3)sc2c1 (stereo not given)	–	–	–	–	–	5.6µM
COc1cccc(C=NNc2ccc([N+](=O)[O-])cn2)c1OC	–	·	–	·	–	–
CC(=O)N1CCc2c(sc3c2c(=O)n(-c2ccccc2)c(=O)n3CC(=O)c2ccc(F)cc2)C1	·	·	·	–	·	–
CC(I)CCC(C)[n+]1cccc(I)c1 (stereo not given)	·	·	·	·	·	–
Cc1ccc(-c2nnc(-c3ccc4ccccc4c3)o2)cc1	?	·	–	·	–	4.47µM
CNC(=S)N/N=C1\C(=O)c2cccc3cccc1c23	–	3.2µM	–	–	–	–
COc1ccc(S(=O)(=O)c2c(Nc3cccc(C)c3C)sc(C(=O)c3ccccc3)c2N)cc1	·	·	·	–	–	·
Cc1ccc(NC(=O)CCC(=O)c2cccs2)c(O)c1	–	–	–	–	–	11.2µM
O=C(Cc1ccc(Cl)cc1)Nc1ncc([N+](=O)[O-])s1	-91	–	–	–	–	–
SMILES	Giardia killer	NPSR antagonist	IL2 activator	RXFP1 agonist	RXFP1 antagonist	BRCA1 expr act
COc1ccccc1N1C(=O)S/C(=C\c2ccc(C)s2)C1=O	–	·	88.3	–	–	–
CCc1ccc(N=c2c([N+](=O)[O-])nn(-c3ccc4c(c3)OCCO4)n2O)cc1	?	–	–	–	–	4µM
COc1cc(OC)c(OC)cc1/C=C/c1ccc2ccccc2[n+]1C	·	·	·	·	·	–
C/C(=N\NC(=O)c1ccccc1N)c1ccc(NC(=O)Cc2ccccc2)cc1	–	·	–	–	–	–
C/C(=N\NC(=O)c1cccs1)c1ccc(C(=O)O)s1	–	·	–	–	–	14µM
O=C(Cn1ccnc1[N+](=O)[O-])NCc1ccccc1	-83	·	–	–	–	–
NC(=O)CSc1nnc(-c2ccc([N+](=O)[O-])cc2)o1	–	–	–	–	–	–
Cc1cccc2c1-c1sc(C(=O)N3CCCCC3)cc1CO2	–	·	–	–	–	6.3µM
CCCCCCC(O)(c1ccccc1)C(CN1CCOCC1)c1ccccc1 (stereo not given)	–	·	–	–	?	–
O=Cc1ccc(O)c(O)c1O	·	·	·	·	–	·

Screening data as filed in PubChem.
